Activity calls are given as the source filed them. The calls were made as follows: active = hit-call score of the fitted dose curve at least 0.9, where 1 is the maximum; inactive = score below 0.9.

Signal transducer and activator of transcription 3 (Homo sapiens), sequence (P40763 whole entry, looked up): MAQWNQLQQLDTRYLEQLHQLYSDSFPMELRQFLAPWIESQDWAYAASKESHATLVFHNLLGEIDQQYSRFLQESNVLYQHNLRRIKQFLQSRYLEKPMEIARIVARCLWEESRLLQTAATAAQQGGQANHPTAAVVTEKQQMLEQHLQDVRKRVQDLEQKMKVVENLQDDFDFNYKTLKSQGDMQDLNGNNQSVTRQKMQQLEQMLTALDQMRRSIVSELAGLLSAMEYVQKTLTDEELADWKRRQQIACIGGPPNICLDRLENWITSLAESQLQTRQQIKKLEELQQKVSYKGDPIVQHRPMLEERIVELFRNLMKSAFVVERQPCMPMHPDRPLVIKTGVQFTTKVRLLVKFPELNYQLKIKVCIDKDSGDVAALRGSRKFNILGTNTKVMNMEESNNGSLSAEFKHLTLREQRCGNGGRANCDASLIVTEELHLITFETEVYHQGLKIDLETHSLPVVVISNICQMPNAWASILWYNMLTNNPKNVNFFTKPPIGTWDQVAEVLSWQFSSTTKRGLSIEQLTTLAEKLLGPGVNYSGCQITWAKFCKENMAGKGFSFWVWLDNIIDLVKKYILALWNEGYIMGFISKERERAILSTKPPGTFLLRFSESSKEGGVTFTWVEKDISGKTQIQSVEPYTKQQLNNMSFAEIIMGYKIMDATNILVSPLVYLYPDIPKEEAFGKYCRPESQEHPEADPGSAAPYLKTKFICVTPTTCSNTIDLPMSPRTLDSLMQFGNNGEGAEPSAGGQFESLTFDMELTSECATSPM

Read-out in this test: Signal transducer and activator of transcription 3 (Homo sapiens) (UniProt P40763)
In words: LTEA_HepaRG_STAT3: Life Technologies and Expression Analysis (LTEA) Assay for Signal transducer and activator of transcription (STAT3) using HepaRG (AID 2283529). To be noted: mRNA level, 48 h; actives raise or lower the signal. An outline of the steps:
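In this transcriptional endpoint, HepaRG cultures receive test chemicals at up to 100 uM for 48 h, tested in duplicate. STAT3 mRNA is normalized to ACTB, GAPDH and POLR2A.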
`C[C@]12CCC(=O)C=C1CC[C@@H]1[C@@H]2CC[C@@]2(C)[C@H]1CC[C@]2(C)O`: the molecule was classed as inactive.

A word on the AC50: it is the midpoint of the concentration-response curve, whichever way the signal moves. With `ClC1=C(Cl)[C@]2(Cl)[C@@H]3[C@@H]4C[C@@H]([C@H]5O[C@@H]45)[C@@H]3[C@@]1(Cl)C2(Cl)Cl`, the AC50 was 0.0319 µM (active).

On to `CCOP(=S)(OCC)SCSC(C)(C)C`, for which the call was inactive.

Consider `CCC(=O)O[C@H]1CC[C@H]2[C@@H]3CCC4=CC(=O)CC[C@]4(C)[C@H]3CC[C@]12C`, for which the result was inactive.

On to `CC(c1ccc(O)cc1)(c1ccc(O)cc1)c1ccc(O)cc1`, for which the half-maximal activity concentration (AC50) is 90.9 µM (active).

Consider `CCNc1nc(NC(C)C)nc(SC)n1`, for which the molecule was called inactive.

In the case of `O=C(N[C@H]1CN2CCC1CC2)c1cc2ccoc2cn1`, the call was inactive.

With `O=S(=O)(O)C(F)(F)C(F)(F)C(F)(F)C(F)(F)C(F)(F)C(F)(F)F`, the outcome was inactive.

Consider `COc1ccc(O)c(C(C)(C)C)c1`, for which the molecule was classed as inactive.

Consider `Cc1ccccc1[N+](=O)[O-]`, for which the molecule was classed as inactive.

As for `CCOC(=O)C(O)(c1ccc(Cl)cc1)c1ccc(Cl)cc1`, the outcome was inactive.

In the case of `Oc1ccc(Cl)cc1Cl`, the result was inactive.

The record behind these values is PubChem BioAssay (EPA / NIEHS).
